Assay results published in PubChem BioAssay (NCATS).
Results filed as inconclusive are left out. Calls of active or inactive are those of the source. Calls come from the whole dose curve; as a rule, active = well fitted inhibition curve with a large enough effect; inconclusive = small, poorly fitted or top-dose-only effect; inactive = no such curve, though single readings can be large or run the other way.

Each compound was assayed on Zika virus NS2B-NS3 protease (unlinked complex) (assay: Primary screen GU Rhodamine qHTS for Zika virus inhibitors: Unlinked NS2B-NS3 protease assay (AID 1347159; note: nearly all actives have a fitted effect of over 60% in size)). Conditions: Recombinant ZIKV NS2B-NS3 protease, Rhodamine110 substrate fluorescence; series mostly up to 107 µM; activity change, negative = inhibition: at the top concentration.
Outline: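 Percent inhibition came from the 15-min rise in Rhodamine110 fluorescence (1.5 microM substrate, ~15% conversion), normalized to no-inhibitor and no-enzyme wells and Hill-fitted. Unlinked protease, 25 nM, pH 8.0 Tris buffer; compounds up to 114 microM, 15-min preincubation.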
% is set by controls: 0 for no effect and ±100 for the full control effect; potency is the fitted concentration of half-maximal effect.

Row | Structure (SMILES) | activity change, negative = inhibition | Potency
1 | Cc1nnc(-c2sc(NC(=O)[C@H](C(C)C)n3c(=O)[nH]c4ccccc4c3=O)nc2C)o1 | -20.1% (inactive) | –
2 | N#CN1CCC[C@@H](n2nc(-c3ccc(Oc4ccc(F)cc4F)cc3)c(C(N)=O)c2N)C1 | 25.9% (inactive) | –
3 | Cc1ccccc1N1CCN(S(=O)(=O)C[C@]23CC[C@H](C[C@@H]2NC(=O)[C@@H](N)CCS(C)(=O)=O)C3(C)C)CC1 | 14.7% (inactive) | –
4 | C=CC(C)(O)C1CC2C3(C)CCCC(C)(C)C3C(O)C(O)C2(C)O1 (stereo not given) | 9.68% (inactive) | –
5 | Cc1ccc(Cl)cc1N(CC(=O)Nc1c(F)cccc1F)S(C)(=O)=O | 16.8% (inactive) | –
6 | COc1c2c(c(C)c3c1C(=O)OC3)OC1(C)CC(O)C34OC(O)(CCC3(C)C1C2)OC4(C)C (stereo not given) | 1.41% [at 57.1 µM] (inactive) | –
7 | C=C[C@H]1[C@H](O[C@@H]2O[C@H](CO)[C@@H](O)[C@H](O)[C@H]2O)OC=C(C(=O)OC)[C@H]1CC=O | 15.4% (inactive) | –
8 | COC(=O)C1=COC(OC2OC(CO)C(O)C(O)C2O)C2C(COC(=O)/C=C/c3ccc(O)cc3)C(O)C(O)C12 (stereo not given) | -26.9% [at 57.1 µM] (inactive) | –
9 | CCC(=O)N1CCc2cc(OC)c(O)cc2C1 | 1.81% (inactive) | –
10 | C[C@@H]1O[C@@H](OC(=O)Cc2ccccc2)[C@H](O)[C@H](O)[C@H]1O | 4.16% (inactive) | –
11 | N[C@@H](CC(=O)Nc1ccc(Oc2cc(F)c(F)cc2Br)cc1)C(=O)O | – | 70.8 µM (active)
12 | CC(=O)OC12CC(C)C(O)C1/C=C(/COC1OC(CO)C(O)C(O)C1O)CCC1C(/C=C(\C)C2=O)C1(C)C (stereo not given) | 10.7% [at 57.1 µM] (inactive) | –
13 | COC(=O)C1C(c2ccc(O)cc2)C(C(=O)O)C1c1ccc(O)cc1 (stereo not given) | 16.9% (inactive) | –
14 | C=C1CCC2C(C)(C(=O)OC)CCCC2(C)C1CCC1=CCOC1=O (stereo not given) | -11.6% (inactive) | –
15 | CC12CC(O)C(O)C=C1c1cc(O)cc(O)c1C(=O)O2 (stereo not given) | -18.8% (inactive) | –
16 | CC1(C)CC[C@]2(C(=O)O)CC[C@]3(C)C(=CCC4[C@@]5(C)C[C@@H](O)[C@H](O)[C@](C)(CO)C5CC[C@]43C)[C@@H]2[C@@H]1O (stereo not given in full) | 7.68% [at 57.1 µM] (inactive) | –
17 | CC[C@H]1OC(=O)[C@H](C)[C@@H](O[C@H]2C[C@@](C)(OC)[C@@H](O)[C@H](C)O2)C(C)[C@@H](O[C@@H]2O[C@H](C)C[C@H](N(C)C)[C@H]2O)[C@](C)(O)C[C@@H](C)CN(C)[C@H](C)[C@@H](O)[C@]1(C)O (stereo not given in full) | 4.9% (inactive) | –
18 | C/C=C/C=C/C(O)=C1/C(=O)[C@]2(C)C3/C(=C(O)/C=C/C=C/C)C(=O)C4(C)C1[C@]1(C)O[C@@]4(O)[C@@]3(C)O[C@@]12O | -10.5% [at 57.1 µM] (inactive) | –
19 | CC(C)=CCc1c(O)cc2oc3cc(C)cc(O)c3c2c1C | – | 20 µM (active)
20 | CO[C@@H]1[C@]2(O)C(=O)N3/C=C\C(C)(C)c4[nH]c5ccccc5c4/C=C\3C(=O)N2[C@]23[C@H](CO)C(C)(C)N2c2ccccc2[C@]13O | 20.4% [at 57.1 µM] (inactive) | –
21 | COC(=O)C1=CO[C@@H](O[C@@H]2O[C@H](CO)[C@@H](O)[C@H](O)[C@H]2O)[C@H]2[C@@H]1C=C[C@]21C=C([C@H](C)OC(=O)/C=C/c2ccc(O[C@@H]3O[C@H](CO)[C@@H](O)[C@H](O)[C@H]3O)cc2)C(=O)O1 | 5.28% [at 32.5 µM] (inactive) | –
22 | C=C1C(OC(C)=O)CCC2(C)CCC(C(C)(C)O)CC12 (stereo not given) | 4.96% (inactive) | –
23 | O=C(O)/C=C/c1ccc2occc2c1O[C@@H]1O[C@H](CO)[C@@H](O)[C@H](O)[C@H]1O | 7.68% (inactive) | –
24 | C[C@@H]1O[C@@H](O[C@H]2[C@H](Oc3cc(O)c(C(=O)CCc4ccc(O)cc4)c(O)c3)O[C@H](CO)[C@@H](O)[C@@H]2O)[C@H](O)[C@H](O)[C@H]1O | 6.03% (inactive) | –
25 | COC(=O)C1=CO[C@@H](O[C@@H]2O[C@H](CO)[C@@H](O)[C@H](O)[C@H]2O)/C(=C\CO)[C@@H]1CC(=O)OCCc1ccc(O)cc1 | -2.77% [at 57.1 µM] (inactive) | –
